Sampled rows, rich in hits. Any-hit rate of the full collection: about 1%.
WRN inhibitor = WRN helicase (human) inhibition. hit rate 0.46% among 360,000. Q14191. WRN helicase unwinding, fluorescent forked duplex, kinetic. Potency, µM (series often up to 114 µM), for inactives: at the top dose activity change, negative = inhibition, hits mostly inhibitors; further: nearly all actives have a fitted effect of over 55% in size
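Kinetic fluorescence helicase assay: unwinding of a quenched forked DNA duplex (100 nM final) with 2 mM ATP final raises red fluorescence (525/598 nm). Compounds sat 15 min at room temperature with 20 nM WRN beforehand.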
BLM helicase inh = blocks DNA unwinding by human BLM helicase; P54132; recombinant BLM DNA unwinding, fluorescence dequenching; Potency, µM (doses to about 56.1 µM), without a hit: at the top dose activity change, negative = inhibition, actives largely listed as inhibitors; hit rate 0.2% among 350,000; AID 2528;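 further: plate controls were vehicle for no effect and no enzyme for full effect; nearly all actives have a fitted effect of over 35% in size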
FEN1 inh = inhibitors of human flap endonuclease 1. Recombinant FEN1 flap cleavage, fluorescence, 15 min. Potency, µM (titrated, usually from 114 µM), for inactives: at the highest dose activity change, negative = inhibition, usual class: inhibitors. hit rate 0.35% among 390,000. AID 588795; further: nearly all actives have a fitted effect of over 65% in size
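FEN1 at 10 nM, compound pretreatment for 15 min (room temperature), 50 nM final substrate to initiate; endpoint reads at 0 and 15 min; DMSO-only plates used as vehicle background.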
APE1 inh = inhibitors of human APE1 endonuclease; P27695; recombinant APE1, TAMRA/BHQ-2 abasic DNA cleavage fluorescence; Potency, µM (highest dose often 65.8 µM), for inactives: at the top dose activity change, negative = inhibition, most hits filed as inhibitors; hit rate 0.35% among 350,000;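 further: plate controls were vehicle for no effect and reference inhibitor for full effect; nearly all actives have a fitted effect of over 55% in size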
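0.75 nM APE1 + cpd, 15 min RT; start w/ 50 nM TAMRA/BHQ-2 THF-abasic dsDNA; kinetic fluor 525/598 nm ×3 reads @60 s; Δ(read3−read1); normalized to DMSO and NSC13755 control wells.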
RECQ1 helicase = blocks DNA unwinding by human RECQ1; P46063; RECQ1 DNA unwinding, red fluorescence kinetic read; Potency, µM (highest dose often 57.3 µM), for inactives: at the highest dose activity, negative = inhibition, usual class: inhibitors; hit rate 0.54% among 240,000;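 further: plate controls were vehicle for no effect and no enzyme for full effect; nearly all actives have a fitted effect of over 30% in size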
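50 nM RECQ1T1 preincubated 15 min with compound in Tris pH 8.0 buffer with MgCl2, DTT, Tween-20 and 2.5 ug/ml poly(dI-dC); started with 200 nM TAMRA/BHQ-2 forked duplex and 2 mM ATP. Unwinding read as fluorescence (525/598 nm), two reads 2 h apart.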
L3MBTL1 block = blocks human L3MBTL1 | hit rate 0.66% among 230,000 | Q9Y468 | AlphaScreen L3MBTL1–H3K9me1 peptide binding | Potency, µM (doses to about 57.1 µM), for inactives: at the highest dose activity, negative = inhibition, hits mostly inhibitors; further: nearly all actives have a fitted effect of over 60% in size
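AlphaScreen assay: L3MBTL1 (50 nM final) was preincubated 30 min at room temperature with biotinylated H3(1-15)K9me1 peptide (75 nM final), then 30 min with library compounds; streptavidin donor and nickel chelate acceptor beads (10 ug/mL final) added, 30 min dark.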
Active calls of the source: *; i = inactive; ? = inconclusive; . = no result shown; [ ] = remark or other dose. The call rests on the fitted dose curve; in most records, active means well fitted curve in the direction sought with a large enough effect; inconclusive means small, poorly fitted or top-dose-only effect, or another doubt; inactive means no such curve, though single readings can be large; an effect the other way counts as inactive or inconclusive. Unless noted, on the % scale 0 is the no-effect control and ±100 the full control effect; potency means the concentration at half of the fitted maximal effect.

SMILES | WRN inhibitor | BLM helicase inh | FEN1 inh | APE1 inh | RECQ1 helicase | L3MBTL1 block
COc1ccc(C2=NN(S(C)(=O)=O)C(c3cn(-c4ccccc4)nc3-c3cccs3)C2)cc1 (stereo not given) | . | -6% | ? | . | . | .
Oc1ccc(/C=N/NC(=S)NCCN2CCOCC2)c(O)c1 | -6% | -3% | -4% | -3% | -10% | 22µM*
O=C(CN1CC(=O)Oc2ccccc21)OCC(=O)c1ccc(F)cc1 | -33% | 6% | 4% | 18% | 2% | 18µM*
Cc1ccccc1NC(=O)CSc1ccsc1[N+](=O)[O-] | 50µM* | -25% | ? | ? | ? | 25µM*
NC(=O)C1CCN(c2nc(-c3ccc(N4CCCCC4)nc3)cs2)CC1 | . | . | . | 9% | . | .
O=C1NC(=S)S/C1=C\c1coc2ccccc2c1=O | -22% | -3% | -6% | 6% | 20µM* | 2%
N#Cc1nc(Cc2ccccc2)oc1NCc1cccnc1 | -3% | 1% | -11% | 20% | -5% | -8%
S=c1[nH]nc(-c2ccccn2)n1/N=C/c1cccc2ccccc12 | -5% | 2% | 1% | 7% | -16% | 32µM*
Nc1ccc(C=C2C=Cc3ccccc32)cc1 | -19% | . | -22% | . | . | .
Cc1ccc(-n2cccc2/C=C2/C(=N)N3C(=NC2=O)SN=C3S(C)(=O)=O)cc1 | ? | -27% | ? | ? | 25µM* | ?
Cc1ccc(S(=O)(=O)/N=C2/C=C(Sc3ncn[nH]3)C(=O)c3ccccc32)c(C)c1 | . | 28µM* | . | -6% | -12% | ?
O=C(Sc1n[nH]c(=O)[nH]c1=O)c1ccccc1 | 18µM* | . | 1% | . | . | .
COCC(=O)Nc1ccc2c(c1)[C@@H]1C[C@H](CC(=O)OC)O[C@H](CO)[C@@H]1O2 | 8% | . | . | . | . | .
CCc1ccc(-n2cccc2/C=C2/C(=N)N3C(=NC2=O)SN=C3S(C)(=O)=O)cc1 | -12%[11.6 µM] | ? | ? | ? | 35µM* | ?
CCCCC/C=C\C/C=C\C/C=C\C/C=C\CCCC(=O)C(F)(F)F | . | ? | . | 2% | -2% | .
C=CCSC1=N/C(=C\c2cc(OCC)c(OC(C)=O)c([N+](=O)[O-])c2)C(=O)S1 | 16% | -4% | 56µM* | ? | -3% | 1.4µM*
C=CCSC1=N/C(=C\c2sccc2C)C(=O)S1 | -3% | -2% | -18% | -3% | -2% | -3%
CC(=O)NC(c1cc(Cl)c2ccccc2c1O)C1CC1 (stereo not given) | . | . | . | 41% | . | .
Cc1cccc(C)c1Cn1c(C)c(C(=O)NCc2ccc([N+](=O)[O-])cc2)sc1=O | -6%[57.1 µM] | . | . | . | . | .
CCCCCCCCCC[n+]1ccc(/C=C/c2c(C)[nH]c3ccccc23)cc1 | . | . | 79µM* | . | . | .
CCCCS(=O)(=O)/C=C\C=C/S(=O)(=O)CCCC | 45µM* | -2% | -5% | ? | -4% | -26%
O=C(Nc1cccc(Cl)c1)c1cc(S(=O)(=O)N2CCCc3ccccc32)ccc1F | . | -7% | -18% | . | . | .
CC[C@H]1OC(=O)C[C@@H](O)[C@H](C)[C@@H](O[C@@H]2O[C@H](C)[C@@H](O)[C@H](N(C)C)[C@H]2O)[C@@H](CCN2C[C@H](C)C[C@H](C)C2)C[C@@H](C)C(=O)/C=C/C(C)=C/[C@@H]1CO[C@@H]1O[C@H](C)[C@@H](O)[C@@H](OC)[C@H]1OC | . | . | . | -2% | . | .
COC(=O)c1cc(O)c(O)c(O)c1 | 4% | 1% | ? | 14µM* | -1% | ?
NC[C@H]1O[C@H](O[C@H]2[C@H](O)[C@@H](O[C@H]3O[C@H](CO)[C@@H](O)[C@H](N)[C@H]3O)[C@H](N)C[C@@H]2N)[C@H](O)[C@@H](O)[C@@H]1O | . | . | . | -2%[21 µM] | . | .
SMILES | WRN inhibitor | BLM helicase inh | FEN1 inh | APE1 inh | RECQ1 helicase | L3MBTL1 block
CN1C(=O)N(C)C2=NNC=NC2(O)C1=O (stereo not given) | . | 28µM* | . | 13% | -3% | .
Cc1ccc(C2(C)NC(=O)N(CC(=O)Nc3ccccc3N3CCCC3)C2=O)cc1 (stereo not given) | 0% | . | 1% | 35% | . | 2.8µM*
O=C(NN=C1CCCC1)c1cccc(O)c1 | 9% | -3% | 18% | 22% | . | .
CC(C)(C)n1ncc2c(=O)n(Cc3cccc(F)c3)cnc21 | . | . | 14% | 1% | . | .
Oc1c(CN2CCOCC2)cc(CN2CCOCC2)c(O)c1O | 22µM* | . | ? | . | . | .
Cc1ccc(S(=O)(=O)NCC(=O)N(CC(=O)NCC2CCCO2)Cc2ccccc2)cc1 (stereo not given) | -1% | -1% | 1% | -2% | i | .
CCOc1ccc(C2C(C#N)=C(N)SC(N)=C2C#N)c(OCC)c1 | -30% | 0% | -14% | 0% | -6% | -8%
CS(=O)(=O)c1ccccc1NC(=O)COc1ccccc1C(=O)Nc1ccccc1 | . | . | -2% | . | . | .
COc1cc(/C=C2\SC(=S)N(NC(=O)c3ccc(O)cc3)C2=O)ccc1O | 28µM* | -13% | ? | -16% | . | .
CCN(CC)c1ccc(/C=C/c2ccc3ccccc3n2)cc1 | . | . | 45µM* | . | . | .
O=C1/C(=C\c2ccc(-c3ccccc3[N+](=O)[O-])o2)C(c2ccccc2)=NN1c1ccccc1 | 3% | -1% | -5% | -11% | -25% | -5%[11.4 µM]
Oc1c(Cl)cc(Cl)cc1Sc1cc(Cl)cc(Cl)c1O | . | ? | . | 8% | 40µM* | -11%
O=C(NCCCc1cnc[nH]1)NCCCN(Cc1ccc(Cl)cc1)c1ccc(Br)cn1 | . | . | -5% | . | . | .
COC(=O)c1ccc(NCc2c(O)ccc(O)c2Br)cc1Cl | 50µM* | . | -20% | . | . | .
Cc1ccccc1CNC(=O)Cn1ncn2nc(-c3cccs3)cc2c1=O | . | -2% | 89µM* | . | . | .
Cc1cccc(NC(=O)CC2SC(=O)N(c3ccccc3)C2=O)c1 (stereo not given) | 100µM* | 0% | 1% | 1% | -10% | .
O=C1C=CC2(O[C@H](c3ccccc3)[C@@H](c3ccccc3)O2)[C@H](Sc2ccccc2O)C1 | 11µM* | . | -2% | . | . | .
COc1nc(OC)nc(Oc2ccc(Cl)cc2[N+](=O)[O-])n1 | -6% | 5% | 2% | 1% | i | -4%
COc1cc2nc(N(C)C)nc(N)c2cc1OC | -21% | 114% | ? | ? | 15% | 0%
O=C1N/C(=C\c2ccc(O)cc2)C(=O)c2ccccc21 | ? | 32µM* | -15% | ? | i | -4%
Cc1nc2ccccc2c(=O)n1/N=C/c1c(O)ccc2ccccc12 | -21% | -5% | 1% | 3% | 11% | 22µM*
CC(C)(O)C#Cc1ccc(CNC[C@H]2O[C@@H](n3cnc4c(N)ncnc43)[C@H](O)[C@@H]2O)s1 | -3% | . | -5% | 8% | . | 1%
CCN1/C(=C/c2ccc3cc(C)cc(C)c3[n+]2CC)Sc2cc(C)ccc21 | 18µM* | ? | ? | 1% | ? | -2%
CC(C)C(=O)N1CCCC1(C)C(=O)Nc1ccc(-n2cncn2)cc1 (stereo not given) | -8%[57.1 µM] | . | . | . | . | .
C[C@@H]1CN([C@H](C)CO)C(=O)c2cc(-c3ccccc3)cnc2O[C@@H]1CN(C)C(=O)C1CCOCC1 | -2% | . | . | . | . | .
C#CCOCCOCCOCCNc1nc(N2CCN(C(=O)CCCCCCCCCCNC(=O)[C@H](CO)n3cc(CCCSC)nn3)CC2)nc(N2CCN(C(=O)CCCCCCCCCCNC(=O)[C@H](CCCN=C(N)N)n3cc(C[C@@H](C)CC)nn3)CC2)n1 | ? | . | 22µM* | ? | . | 3%
Cc1cc(NCCCCCCCNc2cc(C)nc3cc([N+](=O)[O-])ccc23)c2ccc([N+](=O)[O-])cc2n1 | ? | . | 45µM* | . | . | .
COc1ccc(S(=O)(=O)N(CC(=O)Nc2ccc(OC)cc2OC)c2ccc(Cl)cc2)cc1 | . | -8% | -6% | . | . | .

Screening data from PubChem BioAssay.
